Assay outcomes: PubChem BioAssay, The Scripps Research Institute Molecular Screening Center
Rows were chosen to be rich in hits. Some 1.1% of all compounds tested hit in one or more screens of this group.
bovine MsrA act – bovine MsrA enzyme activators, primary screen, biochemical, absorbance, HTS. AID 602163, 2012. activation, % at 10.6 µM. 360,000 compounds, 0.3% hits. purified bovine MsrA, absorbance read-out; in the data active means activation above about 7.5%;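 further: 0% = vehicle and 100% = reference activator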
PKA-R1A act – activators of PKA-R1A holoenzyme, primary screen, biochemical, fluorescence polarization, Cy5-IP20, bovine R1A, mouse PKAc; cAMP-dependent protein kinase type I-alpha regulatory subunit (Bos taurus) + …; 340,000 compounds, 0.083% hits; activation, % at 11.4 µM; PKA-R1A dissociation; scaled: DMSO 0%, 113 µM cGMP 100%; AID 504707, 2011;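 active means percent activation above the mean of all tested compounds plus 3 SD, cut at about 19% in these data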;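 further: higher means more PKAc released from R1A so a rise in polarization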
MsrA inhibitor – bovine MsrA enzyme inhibitors, primary screen, biochemical, absorbance, HTS; 360,000 compounds, 0.75% hits; inhibition, % at 15.5 µM; purified bovine MsrA, absorbance read-out; in the data active means inhibition above about 4.5%;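 further: 0% = vehicle wells with enzyme and 100% = reference inhibitor wells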
PKA-R2B activ – activators of PKA-R2B holoenzyme, primary screen, biochemical, fluorescence polarization, Cy5-IP20, human | cAMP-dependent protein kinase catalytic subunit beta (Homo sapiens) + cAMP-dependent … | PKA-R2B holoenzyme dissociation; R2B truncated from residue 108, S112A mutant; 0% DMSO only, 100% 113 µM cGMP | activation, % at 11.4 µM | 340,000 compounds, 0.079% hits | AID 504700, 2011;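 active means activation above a cutoff set at the mean over all compounds plus 3 SD, cut at about 18% in these data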;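 further: higher means more holoenzyme dissociation and a rise in polarization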
Target sequence (P31323 whole entry, looked up, other chains not shown, the tested form may be a part): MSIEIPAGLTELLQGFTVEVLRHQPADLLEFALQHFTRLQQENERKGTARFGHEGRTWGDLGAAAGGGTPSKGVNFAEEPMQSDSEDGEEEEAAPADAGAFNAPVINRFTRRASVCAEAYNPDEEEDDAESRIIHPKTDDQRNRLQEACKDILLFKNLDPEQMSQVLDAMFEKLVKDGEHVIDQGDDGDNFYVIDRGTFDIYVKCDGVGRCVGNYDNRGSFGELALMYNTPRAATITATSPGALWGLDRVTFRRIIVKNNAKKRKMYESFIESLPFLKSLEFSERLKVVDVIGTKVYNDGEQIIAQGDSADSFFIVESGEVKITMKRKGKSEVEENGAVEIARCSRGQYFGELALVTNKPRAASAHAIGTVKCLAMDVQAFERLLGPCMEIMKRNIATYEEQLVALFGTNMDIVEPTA
MsrA act confirm – bovine MsrA activators, retest, confirmation, biochemical, absorbance, HTS. activation, % at 10.6 µM. shares compounds with bovine MsrA act. purified bovine MsrA, absorbance read-out. 1,000 compounds, 12% hits; in the data active means activation above about 4%;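 further: enzyme coupled to thioredoxin and thioredoxin reductase with NADPH; 0% = vehicle wells and 100% = reference activator wells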
The depositor's hits bear a star; x = no result given.

SMILES	bovine MsrA act	PKA-R1A act	MsrA inhibitor	PKA-R2B activ	MsrA act confirm
CN(C)c1ccc(/C=N/NC(=O)c2ccc(Cl)cc2)cc1	-8.0	-7.3	3.1	-1.1	x
COc1ccc(CN(Cc2cccnc2)S(=O)(=O)c2ccc(-n3cnnn3)c(OC)c2)cc1	8.1*	-16.7	-0.9	-2.0	-1.1
O=C(C1CCN(S(=O)(=O)c2ccccc2F)CC1)N1CCc2ccccc21	8.8*	0.8	-1.7	-8.9	-1.3
COc1cc(/C=N/Nc2ccccn2)ccc1O	-4.4	-1.3	3.6	-2.0	x
S=c1[nH]cnc2sc(-c3ccccc3)cc12	8.2*	-10.6	1.8	-3.4	0.3
CCC(=O)N1Cc2cc(C(=O)NCC(F)(F)F)nc(-c3cccc(-c4cncnc4)c3)c2[C@@H]1CCO	8.2*	x	-1.8	x	-4.8
Nc1cc(C2CCCC2)nn1-c1ccccc1	9.1*	-5.8	-0.8	-1.6	-4.4
O=C(c1ccc(NC(=S)NCc2ccco2)cc1)N1CCOCC1	-8.5	-10.1	-0.5	-11.8	x
Cc1ccc(-c2ccc(/C=N/NC(N)=S)o2)cc1	-3.8	-12.4	3.3	2.3	x
O=C(COC(=O)c1ccc([N+](=O)[O-])s1)NC(=O)NCc1ccccc1	15.3*	4.2	0.8	-2.2	-0.4
C/C(N)=C(/C#N)C(=O)COC(=O)c1ccccc1C(=O)c1ccc(C)cc1	8.6*	-7.3	0.9	8.5	0.5
O=C(CSCc1ccc(Cl)cc1)NN=C1CCCC1	8.1*	0.9	-0.9	-17.9	-0.7
COc1ccc(Cc2c(-c3ccc(OC)c(OC)c3)nc3ccc(C)cn23)c(C)c1	12.9*	x	1.5	x	-0.8
COC(=O)C1=C(C)N(Cc2cccc(C(F)(F)F)c2)C(=NCc2cc(OC)c(OC)c(OC)c2)NC1c1ccc(F)cc1 (stereo unspecified)	x	x	-2.8	x	x
CC(C)Nc1c([N+](=O)[O-])c(=O)oc2ccccc12	-1.5	-11.9	2.0	9.0	x
COc1cccc(CNC(=O)[C@H]2CCCN2C(=O)[C@H]2CCCN2C(=O)N2CCOCC2)c1	x	x	-1.0	x	x
C/C(CC(=O)NC12CC3CC(CC(C3)C1)C2)=N\NC(=O)c1cnccn1	14.5*	-5.3	0.8	0.8	-0.8
CCN(CC(=O)NCc1ccc(F)cc1)C(=O)c1ccc(Cl)cc1	-0.8	9.2	0.8	-2.2	x
C[C@H](CO)N1C[C@H](C)[C@H](CN(C)C(=O)Nc2cccc(F)c2)OCc2cnnn2CCCC1=O	x	x	0.1	x	x
CCCN1CCN(C(=O)c2noc3c2COc2ccc(C)cc2-3)CC1	8.0*	-5.1	0.2	4.4	-2.2
CN(C(=O)c1ccc(NC(=O)Cc2cccc(NC(=O)C3CCCN(C(=O)C4CC4)C3)c2)cc1)C1CCCC1 (stereo unspecified)	8.3*	1.4	-0.7	1.4	-0.8
N#Cc1ccc(CSCC(=O)NN=C2CCCC2)cc1	-1.6	-8.4	-0.9	-10.5	x
O=C1CN(C(=O)COC(=O)c2cccs2)c2ccccc2N1	1.3	6.4	0.3	1.4	x
COCCCN=Cc1c(C)[nH]n(-c2ccc(Br)c(C)c2)c1=O	9.3*	-8.6	0.3	-10.8	-3.9
CCOC(=O)C(=O)N(C)c1c(CC)nc2c(OCCC3CCCCC3)cccn12	8.2*	x	-0.2	x	0.9
SMILES	bovine MsrA act	PKA-R1A act	MsrA inhibitor	PKA-R2B activ	MsrA act confirm
Cc1cc(C)c(S(=O)(=O)/N=C2\C=C(NS(=O)(=O)c3ccccc3)C(=O)c3ccccc32)c(C)c1	1.1	6.1	-0.1	-9.8	x
Cc1cc(-c2ccccc2)cc(=O)[nH]1	12.8*	-14.7	1.3	3.4	-1.9
CCCc1cc(=O)n2[nH]c(NCc3ccccc3F)nc2n1	-0.5	2.2	-0.6	10.5	x
CSC1=NC(=O)/C(=C/c2ccc(SC)cc2)S1	-5.1	-1.0	0.3	-1.1	x
CC(=O)N(C)c1ccc(N=Nc2c(C)[nH]n(-c3ccccc3)c2=O)cc1	8.0*	0.0	-1.0	-4.5	-0.7
COc1ccccc1CC(=O)NCC1CCCO1 (stereo unspecified)	8.4*	-14.2	0.1	-12.0	0.2
Nc1ncnc2c1ncn2[C@@H]1O[C@H](C(=O)N[C@@H](CCc2ccccc2)C(=O)N2CCN(C(=O)C(F)(F)F)CC2)[C@@H](O)[C@H]1O	x	x	0.1	x	x
O=C1CN(C(=O)COC(=O)c2ccc([N+](=O)[O-])s2)c2ccccc2N1	41.1*	3.4	x	-15.2	20.5*
CCOc1ccccc1NC(=O)C(OC(=O)c1ccc(O)cc1)c1ccccc1 (stereo unspecified)	-9.6	-4.8	-1.5	-7.2	x
COc1cc(C[C@@H]2C(=O)OC[C@H]2Cc2ccc(OC)c(OC)c2)ccc1O	11.3*	2.5	0.4	1.2	-1.3
Cc1ccc(S(=O)(=O)Oc2ccc(/C=N/N=C3/NC(=O)C(CC(=O)O)S3)cc2)cc1 (stereo unspecified)	-3.8	x	4.0	x	x
O=C(COC(=O)c1cncc(Br)c1)NC12CC3CC(CC(C3)C1)C2	9.3*	x	0.1	x	-1.1
Nc1c(C(=O)N/N=C/c2cccnc2)oc2nc(-c3ccco3)cc(-c3ccco3)c12	-5.9	x	2.2	x	x
CC(C)CN(CCCNC(=O)CC1Oc2ccccc2NC1=O)CC(C)C (stereo unspecified)	8.6*	-8.6	-0.7	-0.2	-0.3
Cn1c(=O)c2c(nc(SCC(=O)O)n2Cc2cccc(C(F)(F)F)c2)n(C)c1=O	-4.6	-10.0	0.5	-3.4	x
COc1ccc(-n2c(=O)[nH]cc(C(=O)Nc3ccc4c(c3)OCO4)c2=O)cc1OC	11.6*	-6.9	-1.0	1.0	0.2
CCOc1ccc2nc(NC(=S)N(C)C)sc2c1	8.1*	-3.4	1.4	-1.1	-7.4
O=C(NC12CC3CC(CC(C3)C1)C2)c1cncc(Br)c1	-2.5	-9.5	1.1	-8.7	x
CC1=C(C#N)C(c2ccc(O)cc2)C2=C(CC(C)(C)CC2=O)N1 (stereo unspecified)	10.4*	7.8	0.4	-4.2	-1.2
O=C1NCCN(Cc2ccc(Cl)c(F)c2)C1CC(=O)N1CCCCO1 (stereo unspecified)	8.6*	-5.5	-1.2	0.3	-2.1
COc1ccccc1C(=O)Nc1ccccn1	12.4*	-1.1	0.7	-1.5	-1.2
CN(C)Cc1ccccc1	x	x	-0.2	x	x
CCCOc1ccc(/C=C2\SC(=S)N(CC3CCCO3)C2=O)cc1 (stereo unspecified)	-1.3	-7.6	-0.1	7.0	x
